Experimental findings from PubChem BioAssay are described below.

Experiment [1] deals with PRMT1 (protein arginine N-methyltransferase 1). The experiment is described as follows: PRMT1 binders on small-molecule microarrays, primary screen, biochemical, small-molecule microarray, 635 nm fluorescence (AID 1088).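 Also: binding of Prmt1 protein to compounds spotted on small-molecule microarray slides.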 The following applies: small-molecule microarray binding, higher = more signal.
Experiment [2] in a line: yeast growth modulation, basal conditions, primary screen, YJM789 clinical isolate, OD600, 24 h (AID 1089).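 Also: growth of clinical yeast isolate S. cerevisiae YJM 789 seeded 1000 cells per well; test concentration not given here.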 The following applies: S. cerevisiae YJM789 growth, higher = more signal, called active from +8 up or from −8 down.
The nature of experiment [3]: fission yeast growth modulation, primary screen, strain 972, OD600, 24 h, no modulator (AID 1090).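 Also: basal condition with compound alone and no growth modifier present; test concentration not given here.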 The note with it: S. pombe 972 growth, higher = more signal, called active from +8 up or from −8 down.
The nature of experiment [4]: S. cerevisiae growth modulation with rapamycin, primary screen, strain BY4716, OD600, 96 h (AID 1091). Also: test concentration not given here. The note with it: higher = more signal, called active from +8 up or from −8 down.
In experiment [5] the target is Torsin-1A-interacting protein 2 (Homo sapiens) (UniProt Q8NFQ8). The experiment is described as follows: LULL1 binders on small-molecule microarray, primary screen, cell lysate, human LULL1 lysate, 635/667 nm fluorescence (AID 1092).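 Also: probe is lysate of COS7 cells overexpressing human LULL1; score merges per-feature 667 nm fluorescence with signal-to-noise.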 The note with it: hLULL1 lysate binding, 635 nm fluorescence, higher = more signal.
Experiment [6] is described as follows: E. coli growth modulation, two-sided OD650, primary screen, E. coli filamentation project, strain DRC41, 24 h (AID 1093).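 Also: MC1000 strain lacking acrAB efflux and sulA so SOS filamentation is blocked; test concentration not given here.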 The following applies: OD650, 24 h, higher = more signal, called active from +8 up or from −8 down.
A short description of experiment [7]: small-molecule microarray binders of probe aLefty2, primary screen, biochemical, biotinylated probe, 635/667 nm fluorescence (AID 1094).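 Also: score merges spot fluorescence near 667 nm with spot signal-to-noise ratio.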 The note with it: higher = more signal.
Experiment [8] deals with Noggin (protein binding on small-molecule microarray). The experiment is described as follows: Noggin binders on small-molecule microarray, primary screen, biochemical, 635/667 nm fluorescence (AID 1095).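 Also: score merges 667 nm feature fluorescence with signal to noise over triplicate slides.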 The note with it: 635 nm fluorescence, higher = more signal.
In experiment [9] the target is Neurogenic locus notch homolog protein 3 (Homo sapiens) (UniProt Q9UM47). The experiment is described as follows: NOTCH3 binders on small-molecule microarray, primary screen, biochemical, 635/667 nm fluorescence (AID 1096). The note with it: NOTCH3 binding, 635 nm fluorescence, higher = more signal.
The nature of experiment [10]: small-molecule microarray binders of probe aEGFR, primary screen, biochemical, biotinylated probe, 635/667 nm fluorescence (AID 1097).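 Also: probe is a biotinylated anti-EGFR antibody binding compounds printed on slides; score combines fluorescence near 667 nm and signal to noise of each spot.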 The note with it: higher = more signal.

Activity calls are given as the source filed them.

Torsin-1A-interacting protein 2 (Homo sapiens), sequence (Q8NFQ8 whole entry, looked up): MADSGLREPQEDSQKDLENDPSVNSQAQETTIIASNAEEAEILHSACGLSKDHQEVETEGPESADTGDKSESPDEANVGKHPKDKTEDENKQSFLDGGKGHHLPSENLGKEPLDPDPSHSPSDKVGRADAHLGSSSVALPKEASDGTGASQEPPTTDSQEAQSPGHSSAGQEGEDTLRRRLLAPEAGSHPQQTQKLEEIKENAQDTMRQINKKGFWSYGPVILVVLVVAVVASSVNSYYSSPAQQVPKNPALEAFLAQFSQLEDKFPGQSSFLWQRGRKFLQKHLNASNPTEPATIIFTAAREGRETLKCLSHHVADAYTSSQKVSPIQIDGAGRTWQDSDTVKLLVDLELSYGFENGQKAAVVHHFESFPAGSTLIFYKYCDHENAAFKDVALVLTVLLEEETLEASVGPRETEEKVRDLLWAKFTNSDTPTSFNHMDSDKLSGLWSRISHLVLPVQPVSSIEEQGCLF
Neurogenic locus notch homolog protein 3 (Homo sapiens), sequence (Q9UM47 whole entry, looked up): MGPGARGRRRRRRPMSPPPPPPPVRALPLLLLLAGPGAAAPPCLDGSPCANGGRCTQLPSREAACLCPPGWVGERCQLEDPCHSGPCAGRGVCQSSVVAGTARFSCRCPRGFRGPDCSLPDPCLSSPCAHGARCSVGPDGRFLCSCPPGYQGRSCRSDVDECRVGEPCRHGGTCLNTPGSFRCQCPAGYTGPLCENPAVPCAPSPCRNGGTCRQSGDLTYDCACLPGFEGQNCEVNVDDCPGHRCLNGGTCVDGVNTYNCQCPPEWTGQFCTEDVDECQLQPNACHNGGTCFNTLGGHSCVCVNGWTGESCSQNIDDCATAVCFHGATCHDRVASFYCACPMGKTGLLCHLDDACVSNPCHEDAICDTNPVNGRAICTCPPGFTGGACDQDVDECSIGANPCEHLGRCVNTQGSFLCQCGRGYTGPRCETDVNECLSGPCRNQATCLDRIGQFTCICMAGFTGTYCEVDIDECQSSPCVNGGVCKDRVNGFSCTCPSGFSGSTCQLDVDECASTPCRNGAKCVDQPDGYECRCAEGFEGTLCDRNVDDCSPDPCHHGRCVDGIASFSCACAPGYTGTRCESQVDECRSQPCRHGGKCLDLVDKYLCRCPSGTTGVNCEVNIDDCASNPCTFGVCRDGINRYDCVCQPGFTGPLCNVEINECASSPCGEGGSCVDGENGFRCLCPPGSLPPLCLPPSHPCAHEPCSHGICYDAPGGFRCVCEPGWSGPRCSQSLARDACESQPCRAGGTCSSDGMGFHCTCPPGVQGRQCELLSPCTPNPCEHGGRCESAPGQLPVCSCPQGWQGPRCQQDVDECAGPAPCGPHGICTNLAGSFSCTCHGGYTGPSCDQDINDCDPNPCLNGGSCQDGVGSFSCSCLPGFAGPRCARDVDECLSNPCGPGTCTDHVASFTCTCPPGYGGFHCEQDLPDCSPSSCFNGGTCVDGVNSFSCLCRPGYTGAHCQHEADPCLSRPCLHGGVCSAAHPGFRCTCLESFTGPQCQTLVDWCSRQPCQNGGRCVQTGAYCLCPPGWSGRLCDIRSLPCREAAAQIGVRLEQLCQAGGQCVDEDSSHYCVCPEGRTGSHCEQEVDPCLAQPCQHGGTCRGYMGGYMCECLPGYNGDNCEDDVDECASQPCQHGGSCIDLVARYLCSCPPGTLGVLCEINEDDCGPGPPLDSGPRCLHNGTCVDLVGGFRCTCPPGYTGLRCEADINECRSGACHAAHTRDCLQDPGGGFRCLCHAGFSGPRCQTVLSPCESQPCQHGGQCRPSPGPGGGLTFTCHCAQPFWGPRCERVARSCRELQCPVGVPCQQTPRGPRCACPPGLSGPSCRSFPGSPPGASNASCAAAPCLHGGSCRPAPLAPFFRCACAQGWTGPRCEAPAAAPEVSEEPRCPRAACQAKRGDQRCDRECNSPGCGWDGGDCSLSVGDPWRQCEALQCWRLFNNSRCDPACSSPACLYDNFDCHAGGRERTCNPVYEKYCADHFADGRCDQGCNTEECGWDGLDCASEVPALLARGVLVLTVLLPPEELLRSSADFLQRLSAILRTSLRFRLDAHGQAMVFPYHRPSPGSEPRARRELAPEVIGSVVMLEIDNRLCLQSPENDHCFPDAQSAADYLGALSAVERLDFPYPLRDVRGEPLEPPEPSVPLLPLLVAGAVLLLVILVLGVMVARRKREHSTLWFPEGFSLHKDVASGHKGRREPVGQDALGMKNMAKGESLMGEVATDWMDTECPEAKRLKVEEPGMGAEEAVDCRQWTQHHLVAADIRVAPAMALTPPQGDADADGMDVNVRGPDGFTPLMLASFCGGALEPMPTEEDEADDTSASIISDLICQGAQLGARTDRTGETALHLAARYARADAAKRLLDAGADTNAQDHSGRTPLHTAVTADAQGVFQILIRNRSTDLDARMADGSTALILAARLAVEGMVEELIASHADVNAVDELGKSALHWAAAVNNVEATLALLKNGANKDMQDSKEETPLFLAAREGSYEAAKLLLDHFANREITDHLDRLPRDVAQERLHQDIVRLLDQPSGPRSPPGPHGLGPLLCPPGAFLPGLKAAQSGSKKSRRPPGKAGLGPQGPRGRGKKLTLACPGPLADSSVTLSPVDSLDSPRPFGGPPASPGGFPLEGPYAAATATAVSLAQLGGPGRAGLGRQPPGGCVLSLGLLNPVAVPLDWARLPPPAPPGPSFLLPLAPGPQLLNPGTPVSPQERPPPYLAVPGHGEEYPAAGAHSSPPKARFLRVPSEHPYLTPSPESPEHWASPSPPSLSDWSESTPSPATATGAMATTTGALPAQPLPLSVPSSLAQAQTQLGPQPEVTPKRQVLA

For the compound `[N-]=[N+]=NCc1ccccc1C[C@@]1(C(=O)NCC(O)CO)N=C(c2ccc(OCCCO)cc2)O[C@@H]1c1ccccc1` (stereo not given in full), the composite z-score in experiment [1] was 0.303; in experiment [5], 3.21; in experiment [7], 0.202; in [8], -0.962; in experiment [9], -1.12; in experiment [10], 0.0061. The z-score in [2] was -0.213 (inactive); in [3], -0.272 (inactive); in experiment [4], -0.37 (inactive); in experiment [6] it was 0.627 (inactive).
`O=C1OCCC/C=C\[C@H]2OC34C=CCN(c5ccc6ccccc6c5)C(=O)[C@H]3N(CCCCCO)C(=O)[C@@H]4C12` (stereo not given in full): the composite z-score is -1.23 in [1]; -1.77 in [5]; -0.156 in experiment [7]; -0.766 in [8]; -0.359 in experiment [9]; -0.13 in experiment [10]. For the same compound, the z-score was -1.56 (inactive) in experiment [2], -1.52 (inactive) in experiment [3], -0.419 (inactive) in [4] and -0.72 (inactive) in experiment [6].
For the compound `[N-]=[N+]=Nc1ccccc1C[C@]1(C(=O)NCC(O)CO)N=C(c2ccc(OCCCO)cc2)O[C@H]1c1ccccc1` (stereo not given in full), the composite z-score is 0.909 in experiment [1]; 2.2 in [5]; 0.322 in experiment [7]; -0.5 in experiment [8]; 0.394 in [9]; -0.0826 in [10]. The z-score in [2] was 1.25 (inactive); in experiment [3], 0.0558 (inactive); in experiment [4], 0.568 (inactive); in experiment [6] it was 0.291 (inactive).
For the compound `COC(=O)[C@]1(CCC(=O)OC(C)(C)C)N=C(c2ccc(OCCCO)cc2)O[C@@H]1c1ccccc1`, the composite z-score in [1] is 1.14; in [5], 1.4; in [7], 0.289; in experiment [8], -0.499; in experiment [9], 0.0628; in experiment [10], -0.0689. Moreover, the z-score in [2] was -0.401 (inactive); in experiment [3], -1.72 (inactive); in experiment [4], 1.97 (inactive); in experiment [6] it was 2.85 (inactive).
On to `C=C(CCCC)C(=O)CC[C@@H](OC(C)=O)c1ccc(CO)o1`, for which the composite z-score was 1.54 in [1]; -0.0891 in experiment [5]; -0.241 in experiment [7]; 1.52 in experiment [8]; 0.582 in experiment [9]; -0.162 in experiment [10]. For the same compound, the z-score is -4.06 (inactive) in [2], -15.4 (active) in experiment [3], -2.36 (inactive) in experiment [4] and 0.246 (inactive) in experiment [6].
Turning to `CC(C)CN1C(=O)[C@@]2(c3ccc([N+](=O)[O-])cc3)CC(=O)N(C3CCCCC3)[C@@H]2c2ccc(CO)cc21`, the composite z-score in experiment [1] is -1.13; in experiment [5] it was -0.709; in experiment [7] it was -0.113; in [8], -1.13; in experiment [9] it was -0.626; in experiment [10], -0.261. In addition, the z-score in experiment [2] is 0.0926 (inactive); in [3], 0.612 (inactive); in experiment [4], -1.78 (inactive); in experiment [6] it was 0.733 (inactive).
Take `COc1ccc([Si](C)(C)[C@H]2[C@H](CCO)O[C@@]3(C(=O)N(Cc4ccccc4)c4ccc(N5CCCCC5=O)cc43)[C@@H]2C)cc1`: the composite z-score is 1.56 in experiment [1]; 1.9 in experiment [5]; -0.17 in experiment [7]; 1.23 in experiment [8]; 0.932 in experiment [9]; -0.123 in experiment [10]. Moreover, the z-score in [2] is 0.296 (inactive); in [3], -0.158 (inactive); in experiment [4], 1.97 (inactive); in experiment [6], 0.587 (inactive).
As for `COc1cc2c(cc1O)C=[N+](Cc1cc3c(cc1Br)OCO3)CC2`, the composite z-score in experiment [1] was 0.168; in experiment [5], 0.379; in experiment [7] it was -0.0285; in experiment [8], -0.833; in experiment [9] it was -0.223; in experiment [10], -0.188. For the same compound, the z-score is 0.213 (inactive) in [2], -9.96 (active) in experiment [3], -0.208 (inactive) in experiment [4] and -1.52 (inactive) in experiment [6].
In the case of `COCCOC(=O)N1C(=O)[C@@]2(c3ccccc31)[C@H](c1ccc(OCCO)cc1)N1[C@H](c3ccccc3)[C@H](c3ccccc3)OC(=O)[C@H]1[C@@H]2C(=O)N1CCc2cc(OC)c(OC)cc2C1`, the composite z-score turned out to be 1.53 in experiment [1]; 3.09 in [5]; 0.284 in experiment [7]; 1.12 in [8]; 1.14 in experiment [9]; 0.246 in experiment [10]. In addition, the z-score in experiment [2] is 1.93 (inactive); in experiment [3], 0.856 (inactive); in [4], 4.71 (inactive); in experiment [6], 0.0474 (inactive).
Consider `COC(=O)C[C@H]1O[C@@H](CCc2ccccc2)[C@@H](C)[C@@H]1[Si](C)(C)c1ccc(OC)cc1`, for which the composite z-score was -0.604 in experiment [1]; -0.722 in [5]; -0.253 in experiment [7]; -0.263 in experiment [8]; -0.311 in experiment [9]; -0.206 in experiment [10]. Also, the z-score was 0.425 (inactive) in [2], -0.412 (inactive) in experiment [3], 0.797 (inactive) in experiment [4] and -0.67 (inactive) in experiment [6].
For the compound `CCCCN1CC=CC23O[C@@H]4/C=C\CCCOC(=O)C4[C@H]2C(=O)N(CCCCCO)[C@@H]3C1=O` (stereo not given in full), the composite z-score is -1.13 in experiment [1]; -0.42 in [5]; -0.188 in experiment [7]; -1.16 in experiment [8]; -1.02 in [9]; -0.324 in [10]. Besides, the z-score is -0.669 (inactive) in [2], -0.392 (inactive) in [3], -0.8 (inactive) in experiment [4] and -0.769 (inactive) in experiment [6].
Consider `CC(C)Cc1ccc(CN2CC[C@@H](N)C2)cc1`, for which the composite z-score is -1.05 in experiment [1]; -1.26 in experiment [5]; -0.119 in experiment [7]; -0.707 in experiment [8]; -0.462 in experiment [9]; -0.336 in [10]. Besides, the z-score is -1.18 (inactive) in [2], -21.4 (active) in [3], -4.81 (inactive) in [4] and -4.43 (inactive) in experiment [6].
With `COc1ccc(C(O)C2C=CC3C(=O)N(C)C(=O)C3N2N(c2ccccc2)c2ccccc2)c2ccccc12` (stereo not given), the composite z-score in experiment [1] was 0.474; in experiment [5], -0.124; in experiment [7] it was 0.242; in experiment [8] it was 0.575; in experiment [9], 0.563; in experiment [10], -0.0283. In addition, the z-score is 0.388 (inactive) in experiment [2], 0.954 (inactive) in experiment [3], 0.375 (inactive) in experiment [4] and -1.27 (inactive) in experiment [6].
In the case of `COC(=O)[C@@]1(CCC(=O)OC(C)(C)C)N=C(c2ccc(OCCCO)cc2)O[C@H]1c1ccccc1`, the composite z-score in experiment [1] was 0.899; in experiment [5], 1.29; in [7], 0.0478; in experiment [8], -0.105; in [9] it was 0.194; in [10] it was -0.125. Also, the z-score in experiment [2] was -0.144 (inactive); in experiment [3] it was -2.78 (inactive); in experiment [4], 3.15 (inactive); in experiment [6], -2.76 (inactive).
